Source: PubChem BioAssay (Tox21)
Records with an inconclusive call do not appear. Values without a mark were called inactive. Activity calls are given as the source filed them. Calls come from the whole dose curve; as a rule, active = well fitted inhibition curve with a large enough effect in the repeat runs; inconclusive = weak or mixed curves; inactive = no such curve, though single readings can be large or run the other way.

target: Cytochrome P450 3A4 (Homo sapiens) (UniProt P08684); assay: Cytochrome P450 Family 3 Subfamily A Member 4 (CYP3A4) small molecule antagonists: luciferase reporter qHTS assay (AID 1671201); details: P450-Glo CYP3A4 enzyme, luciferin luminescence, 1 h; series mostly up to 115 µM; activity change, negative = inhibition: at the top concentration; note: nearly all actives have a fitted effect of over 50% in size
Source text: National Center for Advancing Translational Sciences [NCATS]
U.S. Environmental Protection Agency [EPA]
National Institutes of Environmental Health Sciences [NIEHS]
National Toxicology Program [NTP]
U.S. Food and Drug Administration [FDA]
Cytochrome P450 (CYP) enzymes are membrane-bound hemeproteins that play a key role in metabolism of drugs and xenobiotics. Evaluation of the effect of chemicals on CYP isozymes is useful to minimize the adverse drug reactions and toxicities in drug development process. Tox21 chemicals were tested for their effect on CYP enzyme activities by using P450-Glo (TM) screening systems (Promega Corporation, Madison, WI). These systems provide a luminescent method containing proluciferin substrates and are converted to luciferin products by CYP isozymes. The luciferin products formed are detected with a luciferin detection reagent, and the amount of light produced is proportional to CYP activity. P450-Glo (TM) CYP3A4 screening system (Catalog. No. V9910) was used to detect the compounds that interfere in CYP3A4 activity. The positive control compound used for CYP3A4 assay is ketoconazole (Sigma-Aldrich, St. Louis, MO).
Tox21 Assay Protocol Summary:
Two ul of enzyme-substrate mix was dispensed into medium binding white/solid 1536-well plates (Greiner Bio-One North America Inc., Monroe, NC) using a BioRaptr Flying Reagent Dispenser (FRD, Beckman Coulter, Brea, CA). Compounds dissolved in DMSO and positive control (ketoconazole) were transferred to the assay plates at 23 nl using a Pintool station (Wako, San Diego, CA). The assay plates were incubated at room temperature for 10 min. Then 2 ul of NADPH regeneration solution was added to each well of the assay plates using an FRD and incubated at room temperature for 1 h. The reaction was stopped by adding 4 ul of detection reagent using an FRD and after 20 min incubation at room temperature the luminescence signal was measured using a ViewLux plate reader (Perkin Elmer, Shelton, CT). Data were expressed as relative luminescence units.
% is set by controls: 0 for no effect and ±100 for the full control effect; potency is the fitted concentration of half-maximal effect.

Chain of Cytochrome P450 3A4 (Homo sapiens) (P08684 whole entry, looked up): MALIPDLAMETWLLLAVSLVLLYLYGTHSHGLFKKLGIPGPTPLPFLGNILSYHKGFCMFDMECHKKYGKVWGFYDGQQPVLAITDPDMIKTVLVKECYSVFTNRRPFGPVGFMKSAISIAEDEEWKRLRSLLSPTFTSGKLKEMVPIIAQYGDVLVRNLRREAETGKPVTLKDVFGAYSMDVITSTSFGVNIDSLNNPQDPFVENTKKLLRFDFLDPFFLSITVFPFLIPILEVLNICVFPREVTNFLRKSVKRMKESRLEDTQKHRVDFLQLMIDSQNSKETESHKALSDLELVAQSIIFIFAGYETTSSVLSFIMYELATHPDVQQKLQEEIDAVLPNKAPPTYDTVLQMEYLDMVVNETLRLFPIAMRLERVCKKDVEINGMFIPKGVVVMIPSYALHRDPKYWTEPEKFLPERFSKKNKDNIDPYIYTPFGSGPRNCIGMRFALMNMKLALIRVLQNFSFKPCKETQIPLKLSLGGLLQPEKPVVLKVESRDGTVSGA

**Q.** With `C=CC(C)=O` as the compound, how does the “activity change, negative = inhibition” value read?
**A.** 8.17%

**Q.** `COCC(C)N(C(=O)CCl)c1c(C)csc1C` (stereo not given) was tested. Which “activity change, negative = inhibition” value did it give?
**A.** 6.49%

**Q.** `COP(=S)(OC)Oc1cc(Cl)c(I)cc1Cl` was tested. Which Potency did it give?
**A.** 20 µM (active)

**Q.** For `CCOP(=S)(Oc1ccc([N+](=O)[O-])cc1)c1ccccc1` (stereo not given), which Potency is on record?
**A.** 1.59 µM (active)

**Q.** `CCCN(CCCl)c1c([N+](=O)[O-])cc(C(F)(F)F)cc1[N+](=O)[O-]` was tested. Which Potency did it give?
**A.** 22.4 µM (active)

**Q.** `O=NN1CCNCC1` was tested. Which “activity change, negative = inhibition” value did it give?
**A.** -18%

**Q.** Which Potency does the source give for `COP(=S)(OC)Oc1ccc([N+](=O)[O-])cc1Cl` here?
**A.** 6.33 µM (active)

**Q.** For `C[C@]12CC[C@H]3[C@@H](CCC4=CC(=O)CC[C@@H]43)[C@@H]1CC[C@@H]2OC(=O)CCC1CCCCC1`, which “activity change, negative = inhibition” value is on record?
**A.** 34% [at 52.9 µM]

**Q.** `O=C(C(Cl)(Cl)Cl)C(Cl)(Cl)Cl` was tested. Which “activity change, negative = inhibition” value did it give?
**A.** -0.406%

**Q.** For `Nc1nc(=S)[nH][nH]1`, which “activity change, negative = inhibition” value is on record?
**A.** 4.41%

**Q.** With `N#Cc1ccc(Cl)cc1` as the compound, how does the “activity change, negative = inhibition” value read?
**A.** 2.36%

**Q.** Which “activity change, negative = inhibition” value does the source give for `Cn1cc[n+](C)c1` (tested in a mixture with another compound) here?
**A.** 2.33%

**Q.** `Cc1ccccc1CCl` was tested. Which “activity change, negative = inhibition” value did it give?
**A.** 4.56%

**Q.** For `CCOC(=O)CBr`, which “activity change, negative = inhibition” value is on record?
**A.** -1.75%

**Q.** Which “activity change, negative = inhibition” value does the source give for `CC(Cl)Cl` here?
**A.** 2.2%

**Q.** How did the “activity change, negative = inhibition” value turn out when `O=C(O)C(F)(F)C(F)(F)C(F)(F)C(F)(F)C(F)(F)C(F)(F)C(F)(F)C(F)(F)C(F)(F)C(F)(F)F` was run?
**A.** 28.8%

**Q.** `Nc1ccc([N+](=O)[O-])cc1[N+](=O)[O-]` was tested. Which “activity change, negative = inhibition” value did it give?
**A.** -16.1%

**Q.** Which “activity change, negative = inhibition” value does the source give for `BrCCCCBr` here?
**A.** 1.69%

**Q.** `CS/C(C)=N/OC(=O)N(C)SN(C)C(=O)O/N=C(\C)SC` was tested. Which “activity change, negative = inhibition” value did it give?
**A.** 77.2%

**Q.** For `CC(O)(CS(=O)(=O)c1ccc(F)cc1)C(=O)Nc1ccc(C#N)c(C(F)(F)F)c1` (stereo not given), which Potency is on record?
**A.** 2.33 µM (active)

**Q.** Which “activity change, negative = inhibition” value does the source give for `COc1nn(C(=O)NS(=O)(=O)c2ccccc2OC(F)(F)F)c(=O)n1C` here?
**A.** 1.54%

**Q.** For `CCCCC(CC)COP(=O)(Oc1ccccc1)Oc1ccccc1` (stereo not given), which Potency is on record?
**A.** 5.64 µM (active)

**Q.** With `CNC(C)Cc1ccccc1OC` (stereo not given) as the compound, how does the “activity change, negative = inhibition” value read?
**A.** 4.46% [at 52.9 µM]

**Q.** For `[O-][Cl+]O`, which “activity change, negative = inhibition” value is on record?
**A.** 6.43%

**Q.** Which Potency does the source give for `C/C(=C\c1ccccc1)[N+](=O)[O-]` here?
**A.** 44.8 µM (active)

**Q.** How did the Potency turn out when `CCn1cc[n+](C)c1` was run?
**A.** inactive

**Q.** Which Potency does the source give for `CCOP(=S)(OCC)Oc1cc(Cl)c(Br)cc1Cl` here?
**A.** 2.24 µM (active)

**Q.** How did the Potency turn out when `COP(=S)(Oc1cc(Cl)c(Br)cc1Cl)c1ccccc1` (stereo not given) was run?
**A.** 7.1 µM (active)

**Q.** With `CO[C@@H]1[C@H](OC(=O)NC(=O)CCl)CC[C@]2(CO2)[C@H]1[C@@]1(C)O[C@@H]1CC=C(C)C` as the compound, how does the Potency read?
**A.** 7.74 µM (active)

**Q.** `Cc1ccccc1C(=O)Nc1cccc(OC(C)C)c1` was tested. Which “activity change, negative = inhibition” value did it give?
**A.** -29%

**Q.** For `CC/C(=N\OC/C=C/Cl)C1=C(O)CC(C2CCOCC2)CC1=O` (stereo not given), which Potency is on record?
**A.** 31.7 µM (active)

**Q.** With `CC(=O)C(C)(C)C` as the compound, how does the “activity change, negative = inhibition” value read?
**A.** 5.61%

**Q.** `ClCC(Br)CBr` (stereo not given) was tested. Which “activity change, negative = inhibition” value did it give?
**A.** 17.1%

**Q.** With `C=CC(=O)OC(C)(C)C` as the compound, how does the “activity change, negative = inhibition” value read?
**A.** -13.3%

**Q.** How did the “activity change, negative = inhibition” value turn out when `COC(=O)C(Br)CBr` (stereo not given) was run?
**A.** 4.47%

**Q.** With `NCC(CC(=O)O)c1ccc(Cl)cc1` (stereo not given) as the compound, how does the activity change, negative = inhibition read?
**A.** 4.59% [at 0.435 µM]

**Q.** Which Potency does the source give for `C=CCC1([C@H](C)CCC)C(=O)NC(=O)NC1=O` here?
**A.** 31.4 µM (active)

**Q.** With `COC(=O)C(C)N(C(=O)Cc1ccccc1)c1c(C)cccc1C` (stereo not given) as the compound, how does the “activity change, negative = inhibition” value read?
**A.** 44.4%

**Q.** With `COc1cc(Cl)c(OC)cc1Cl` as the compound, how does the Potency read?
**A.** 15.9 µM (active)

**Q.** For `Clc1cccc2ccccc12`, which “activity change, negative = inhibition” value is on record?
**A.** 2.29%
